A selection: hits, their analogues and other compounds. The true share with any hit is near 19%.
HT1080-NT tox: qHTS for induction of synthetic lethality in tumor cells producing 2HG: qHTS for the HT-1080-NT fibrosarcoma cell line. Potency, µM (doses to about 46.1 µM), for inactives: top-dose activity, negative = less viability, most hits filed as cytotoxic. HT-1080-NT fibrosarcoma viability, CellTiter-Glo ATP luminescence, 48 h. 1.6% of 360,000 active. AID 686970, 2013;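 also: NT is the 2HG producing partner of a matched IDH1 knockdown line; potency is read from the fitted curve at half-maximal effect; 0% = DMSO-treated cells and -100% = media-only wells without cells; nearly all actives have a fitted effect of over 55% in size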
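A 48-hour cytotoxicity screen used HT-1080-NT cells plated 2 hours before compound delivery. ATP-based CellTiter-Glo luminescence measured viability, normalized to DMSO and no-cell controls.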
IL1B secr inh: qHTS for Inhibitors of Inflammasome Signaling: IL-1-beta AlphaLISA Primary Screen | THP-1 LPS/ATP IL-1B secretion, AlphaLISA, 16 h; stronger effect = lower value | 4.7% of 360,000 active | activity change, % at 57.5 µM; in the data active = activity change below about -50%; inconclusive = mostly about -30% to -49%
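THP-1 cells pretreated 1 hr with compounds (up to 57.5 uM final), then stimulated with LPS (250 ng/mL final) plus ATP (1.25 mM final); secreted IL-1B measured by AlphaLISA after 16 hr, decreased signal indicating inhibition.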
HT1080 IDH1KD tx: qHTS for induction of synthetic lethality in tumor cells producing 2HG: qHTS for the HT-1080-IDH1KD cell line; HT-1080 IDH1 knockdown viability, ATP luminescence, 48 h; Potency, µM (top dose mostly 46.1 µM), for inactives: top-dose activity, negative = toxicity, most hits filed as cytotoxic; 2% of 360,000 active;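 also: potency is read from the fitted curve at half-maximal effect; 0% = DMSO wells and -100% = cell-free medium wells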
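In this qHTS, HT-1080 cells depleted of IDH1 are exposed for 48 h at 37 °C to compound titrations. Toxicity is scored from CellTiter-Glo luminescence, with DMSO as full viability and medium alone as none.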
ELG1 repair inh: qHTS screen for small molecules that inhibit ELG1-dependent DNA repair in human embryonic kidney (HEK293T) cells expressing luciferase-tagged ELG1 | HEK293T ELG1-luciferase reporter, luminescence, 16 h; DNA damage induced by 5-fluorouridine | 2.3% of 330,000 active | Potency, µM (top dose mostly 46.1 µM), inactives show top-dose activity change, negative = inhibition, most hits filed as inhibitors; also: potency is read from the fitted curve at half-maximal effect; nearly all actives have a fitted effect of over 55% in size
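HEK293T cells expressing luciferase-tagged ELG1 (2,000/well) received 5-Fluorouridine plus compound or DMSO for 16 hr at 37 °C. Luciferase was read by ONE-Glo luminescence after 30 min at room temperature.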
DT40 TDP1 CPT: qHTS for Inhibitors of human tyrosyl-DNA phosphodiesterase 1 (TDP1): qHTS in cells in presence of CPT; chicken DT40 Tdp1-/-;hTDP1 cells + 20 nM CPT, ATP luminescence, 48 h; Potency, µM (highest dose often 46.2 µM), for the others: at the top dose activity change, negative = growth inhibition, most hits filed as inhibitors; 12% of 420,000 active; AID 686979, 2013; also: potency is read from the fitted curve at half-maximal effect; nearly all actives have a fitted effect of over 55% in size
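Chicken DT40 Tdp1-/- cells complemented with human TDP1, 400 cells/well, exposed to compounds plus 20 nM camptothecin for at least 48 h at 37 C; viability read as ATP content by CellTiter-Glo luminescence.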
TDP1 cell noCPT: qHTS for Inhibitors of human tyrosyl-DNA phosphodiesterase 1 (TDP1): qHTS in cells in absence of CPT; DT40 Tdp1-/- hTDP1 cells, no CPT, ATP luminescence, 48 h; AID 686978, 2013; 15% of 420,000 active; Potency, µM (highest dose often 46.2 µM), without a hit: at the top dose activity change, negative = growth inhibition, usual class: inhibitors; also: potency is read from the fitted curve at half-maximal effect; nearly all actives have a fitted effect of over 55% in size
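A cellular qHTS used chicken DT40 cells lacking endogenous Tdp1 but carrying stably transfected human TDP1. Compounds were applied without camptothecin, and cell growth kinetics were judged by ATP-dependent luminescence after ≥48 hr.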
An asterisk follows results filed as active; ? = inconclusive; . = no result shown; [ ] = dose if it differs, or a comment. Unless noted, calls follow the shape of the dose curve; as a rule, active = well fitted curve in the direction sought with a large enough effect; inconclusive = small, poorly fitted or top-dose-only effect, or another doubt; inactive = no such curve, though single readings can be large; an effect the other way counts as inactive or inconclusive. Unless noted, % is scaled to controls: 0 for no effect and ±100 for the full control effect.

SMILES	HT1080-NT tox	IL1B secr inh	HT1080 IDH1KD tx	ELG1 repair inh	DT40 TDP1 CPT	TDP1 cell noCPT
Cc1cc(C)c(C(=O)C(C)OC(=O)c2ccc(Cl)nc2)cc1C (stereo not given)	5%	16	3%	8%	?	?
COc1cc(-c2nc(C(=O)NC3CCCCC3)cc3c2[nH]c2ccccc23)cc(OC)c1OC	-5%	?	-20%	5.8µM*	16µM*	23µM*
CCSc1nnc(NC(=O)c2ccc3ccccc3n2)s1	-14%	8	-16%	?	18µM*	?
NNc1ccc(Cl)nn1	-24%	72	-16%	?	7%	4%
O=C(N/N=C/c1ccc(OC2CSC2)cc1)c1ccccc1	?	-7	16%[9.24 µM]	?	3%	-7%
CN(Cc1ccccc1)C(=O)COc1ccc(N(C)S(=O)(=O)c2ccc(F)cc2)cc1	-14%	0	-1%	?	16µM*	15µM*
CN1C(C(=O)NCCc2cccs2)CC2Cn3c(nc4cc5ccccc5cc43)C21 (stereo not given)	0%	16	-1%	-23%	-23%	?
C/C=C/c1ccc(Oc2nnnn2-c2ccc(C(N)=O)cc2)c(OC)c1	-3%	9	-12%	-8%	15µM*	21µM*
CCOC(=O)C1=C(CN2CCN(c3ccc(OC)cc3)CC2)NC(=O)NC1c1ccc(Cl)cc1 (stereo not given)	.	.	.	.	21µM*	15µM*
Cc1ccc(/C=N/NC(=O)CSc2nnc(-c3ccccc3)n2-c2ccc(Cl)cc2)o1	0%	-28	4%	?	?	?
CC(=O)c1ccc(NC(=O)Cn2c3ncccc3c(=O)n2-c2ccc(C)cc2)cc1	.	.	.	.	16µM*	16µM*
COc1cc(Cl)c(NS(=O)(=O)c2ccc3c(c2)CC(C)N3C(=O)C2CCC2)c(OC)c1 (stereo not given)	.	.	.	.	6.5µM*	5.8µM*
CC(C)(C)C(=O)O/N=C(\N)c1ccc([N+](=O)[O-])s1	?	0	-8%	?	6.5µM*	6.5µM*
Cc1ccc2c(c1)CN(CCC(=O)NCc1cc(C)n(C)n1)CC(C)O2 (stereo not given)	.	.	.	.	24%[9.04 µM]	-12%
CCc1nc2ccc(C(=O)Nc3ccc(OC)c(OC)c3)cn2c1N(C)Cc1ccc(N(C)C)cc1	5%	8	5%	.	?	?
O=C(CSc1ccc2nnc(-c3ccc(Cl)cc3)n2n1)N1CCCc2ccccc21	14%	0	15%	?	-66%	23µM*
CC(C)CCN1C(=O)c2ccc(C(=O)Nc3ccccc3C(=O)O)cc2C1=O	7%	16	6%	16%	-15%	3%
O=C(Cc1ccc(Cl)cc1)Oc1cccc2cccnc12	3%	-100*	-1%	1%	0.29µM*	0.82µM*
CN(CC(=O)NCC(c1ccco1)N1CCCCC1)S(=O)(=O)c1ccc(Cl)cc1 (stereo not given)	-1%	-7	-14%	6%	?	?
COc1ccc(C(=O)NC(C)CCc2ccccc2)c(O)c1 (stereo not given)	0%	-55*	-16%	-19%	?	?
Cc1cc(C)c[n+](CC(=O)c2c(C)cc(C)c([N+](=O)[O-])c2C)c1	-4%	16	-4%	4%	-7%	10%
COc1ccc(C(O)c2nc(-c3cccc(NC(C)=O)c3)cs2)cc1 (stereo not given)	14%	-11	0%	.	?	?
Cc1ccc(-c2csc(NC(=O)c3cccc(S(=O)(=O)N4CCN(C)CC4)c3)n2)cc1	-8%	15	-10%	?	?	18µM*
O=C(O)CCNc1cc(N2CCN(C(=O)c3ccco3)CC2)c2noc3c2c1C(=O)c1ccccc1-3	?	-71*	?	-1%	-2%	-26%
COCc1cc(C)nc2sc(C(=O)Nc3ccc(OC(F)(F)F)cc3)c(N)c12	.	.	.	.	-16%	-29%
SMILES	HT1080-NT tox	IL1B secr inh	HT1080 IDH1KD tx	ELG1 repair inh	DT40 TDP1 CPT	TDP1 cell noCPT
O=C(c1cccc(F)c1)N1CCC[C@@]2(CCN(c3ccccn3)C2)C1	.	.	.	.	-1%	-21%
COc1ccc(NC(=O)c2c(NCc3cccs3)sc3c2CCCC3)cc1	.	.	.	.	?	21µM*
O=C(CO/N=C/c1ccc(OC(F)F)cc1)NC1CCCC1	0%	-14	1%	-16%	-21%	-27%
CCc1nc(NC(=O)Cc2csc(C)n2)sc1C(=O)OC	1%	-20	8%	0%	-9%	9%
COC(=O)[C@@]12C[C@@H](CC(=O)N3CCN(C(=O)c4ccco4)CC3)C(=O)N(Cc3ccco3)C1=CCC(C)(C)C2	23%	-11	3%	.	?	?
CN(c1ccccc1)S(=O)(=O)c1ccc(Cl)c(C(=O)Nc2ccc(-c3nc4ccccc4[nH]3)cc2)c1	-22%	11	?	?	18µM*	18µM*
CN(Cc1cn(-c2ccccc2)nc1-c1ccc2c(c1)OCO2)Cc1nccn1C	-2%	?	-8%	?	26µM*	23µM*
O=C1NC2(CCCCC2)C(=O)N1c1ccc(Cl)cc1	4%	-4	3%	25%	-1%	13%
COC(=O)[C@]1(Cc2ccccc2)N[C@H](CN(C)C(=O)c2ccc(C)cc2)[C@@H]2C(=O)N(Cc3ccccc3)C(=O)[C@@H]21	5%	-2	0%	?	?	18µM*
Cc1ccc(C)c(N2CCN(CCCNC(=O)c3cnn(-c4cccc(Cl)c4)c3C3CCN(C(=O)OC(C)(C)C)CC3)CC2)c1	.	.	.	.	4.6µM*	5.8µM*
CCOC(=O)[C@]12CCC=C1N(Cc1cccc3ccccc13)C(=O)[C@H](CC(=O)NCc1ccc(OC)c(OC)c1)C2	?	?	?	.	?	16µM*
CC1(C)CC(=O)C2=C(C1)N=C1c3ccccc3C(=O)C1C2c1ccc(Cl)cc1 (stereo not given)	?	-60*	?	?	?	?
CC(C)=CCC1=C(OCC(=O)O)C(=O)c2ccccc2C1=O	?	15	?	-26%	23µM*	29µM*
c1ccc(CNc2ncnc3c2cnn3Cc2ccccc2)cc1	7.9µM*	-17	7.9µM*	-28%	13µM*	13µM*
Cn1c(=O)c2c(-c3ccccc3)n(-c3ccc(N)cc3)cc2n(C)c1=O	-12%	5	1%	.	?	15µM*
CCN(CC)S(=O)(=O)c1cc(NC(=O)CSc2nnc(N)s2)ccc1C	-8%	-15	-1%	-6%	?	-2%

Bioassay records: PubChem, National Center for Advancing Translational Sciences (NCATS)
